According to PubChem BioAssay (NCATS):
Results filed as inconclusive are left out. A call without a number means that no potency is given here. A number with no mark means an inactive call. Activity calls are given as the source filed them. Calls follow the shape of the dose curve; as a rule, active = well fitted curve in the direction sought with a large enough effect; inconclusive = small, poorly fitted or top-dose-only effect, or another doubt; inactive = no such curve, though single readings can be large; an effect the other way counts as inactive or inconclusive.

Columns and labels:
[1] = target: Rap guanine nucleotide exchange factor 3 (Homo sapiens) (UniProt O95398); assay: Confirmatory qHTS for antagonist of cAMP-regulated guanine nucleotide exchange factor 3 (EPAC1) (AID 1645880); details: EPAC1 Rap1B-BODIPY-GDP exchange, fluorescence; activity, negative = inhibition: at 115 µM (top of the series); also: nearly all actives have a fitted effect of over 55% in size; also: potency is read from the fitted curve at half-maximal effect
Rap guanine nucleotide exchange factor 3 (Homo sapiens), sequence (O95398 whole entry, looked up): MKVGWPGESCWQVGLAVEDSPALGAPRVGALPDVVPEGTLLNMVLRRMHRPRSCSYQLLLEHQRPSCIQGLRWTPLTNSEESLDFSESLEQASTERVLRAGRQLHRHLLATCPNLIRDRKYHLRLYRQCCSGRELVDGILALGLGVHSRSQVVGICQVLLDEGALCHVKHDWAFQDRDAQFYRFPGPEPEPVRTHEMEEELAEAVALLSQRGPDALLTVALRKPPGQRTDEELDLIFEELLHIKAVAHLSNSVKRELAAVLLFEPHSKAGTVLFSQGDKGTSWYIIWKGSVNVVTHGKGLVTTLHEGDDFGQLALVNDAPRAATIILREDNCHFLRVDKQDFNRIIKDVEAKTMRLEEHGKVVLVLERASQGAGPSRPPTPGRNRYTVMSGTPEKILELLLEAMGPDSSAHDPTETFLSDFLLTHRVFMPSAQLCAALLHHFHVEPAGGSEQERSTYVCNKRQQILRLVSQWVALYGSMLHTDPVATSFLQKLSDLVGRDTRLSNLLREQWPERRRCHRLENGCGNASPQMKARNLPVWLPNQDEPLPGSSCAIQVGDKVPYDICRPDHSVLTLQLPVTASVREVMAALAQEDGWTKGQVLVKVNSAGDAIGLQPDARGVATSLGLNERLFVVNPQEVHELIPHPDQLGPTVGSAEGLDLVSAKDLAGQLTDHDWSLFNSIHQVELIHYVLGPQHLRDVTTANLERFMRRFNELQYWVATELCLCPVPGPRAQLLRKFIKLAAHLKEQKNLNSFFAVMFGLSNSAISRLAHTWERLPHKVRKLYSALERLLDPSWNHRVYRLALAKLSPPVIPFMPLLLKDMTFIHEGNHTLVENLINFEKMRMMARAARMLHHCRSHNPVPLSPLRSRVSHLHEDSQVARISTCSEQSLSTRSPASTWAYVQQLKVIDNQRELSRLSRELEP
Method in brief: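 Nucleotide exchange uses 100 nM EPAC1, 250 nM RAP1B-BODIPY-GDP and 50 uM GDP, with compounds in a concentration-titration series. After 5 min at room temperature, fluorescence (480 nm ex/540 nm em) is read every 5 min for 30 min. Data are normalized to control ATA and DMSO.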

[2] = target: Rap guanine nucleotide exchange factor 3 (Homo sapiens) (UniProt O95398); assay: Confirmatory qHTS for agonist of cAMP-regulated guanine nucleotide exchange factor 3 (EPAC1) (AID 1645881); also: nearly all actives have a fitted effect of over 75% in size; also: potency is read from the fitted curve at half-maximal effect;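 as to activation: EPAC1 catalysed release of BODIPY-GDP from Rap1B seen as fluorescence loss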
[3] = target: Rap guanine nucleotide exchange factor 3 (Homo sapiens) (UniProt O95398); assay: Counterscreen qHTS for antagonist of cAMP-regulated guanine nucleotide exchange factor 3 (EPAC1) (AID 1645888);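 also: fluorescence loss as bound BODIPY-GDP is released from Rap1B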
Method in brief: (§1)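 Rap1B-BODIPY-GDP 250 nM + GDP 50 uM; cpds 7-pt, final 9.74 nM–152 uM (activator mode) or from 7.32 nM upwards (inhibitor mode); RT; FI 480/540 nm at 5 and 30 min, then ± cAMP, reread.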

[4] = target: Rap guanine nucleotide exchange factor 3 (Homo sapiens) (UniProt O95398); assay: Counterscreen qHTS for agonist of cAMP-regulated guanine nucleotide exchange factor 3 (EPAC1) (AID 1645889); also: nearly all actives have a fitted effect of over 40% in size; also: potency is read from the fitted curve at half-maximal effect
Method in brief: as §1

SMILES | Potency [1] | Potency [2] | activity change, negative = inhibition [3] | Potency [3] | Potency [4] | activation [4]
Cc1cc(C)c2c(CN3CCCCC3C)cc(=O)oc2c1 (centres undefined) | inactive | inactive | -3.91% [at 30.8 µM] | – | – | –
COc1cc(NC(C)=O)ccc1-c1cc2ccccc2oc1=O | inactive | inactive | – | inactive | – | –
Cc1cc2ccccn2c1C(=O)c1ccc(F)cc1 | inactive | inactive | – | inactive | – | –
CC(=O)N1N=C2c3ccccc3CCC2C1c1cccs1 (centres undefined) | inactive | inactive | -17.6% [at 30.8 µM] | – | – | –
COC(=O)c1cn(S(=O)(=O)c2ccccc2)c2ccccc12 | inactive | inactive | – | inactive | – | –
CC1CCCN(C2(O)C(=O)Nc3ccc(Br)cc32)C1 (centres undefined) | inactive | inactive | – | inactive | – | –
CCCCn1nnnc1C(c1cc2ccccc2o1)N1CCCC1 (centres undefined) | inactive | inactive | – | inactive | – | –
COC(=O)[C@@H]1CC[C@@](C)(c2ccc(OC)cc2)C1(C)C | inactive | inactive | 8.1% [at 30.8 µM] | – | – | –
COc1ccc(NC(=O)CSc2ccccc2)cc1S(=O)(=O)N1CCCCC1 | inactive | inactive | – | inactive | – | –
COc1ccc(C2CC(=O)Oc3ccc(OC)cc32)cc1 (centres undefined) | inactive | inactive | -2.08% [at 30.8 µM] | – | – | –
Cn1ccc2c(N3CCCCCCC3)cc3c(c21)C1CCC3O1 (centres undefined) | inactive | inactive | – | inactive | – | –
Cc1oc2cc(Br)c(O)c(Br)c2c1-c1ccccc1 | inactive | inactive | – | inactive | – | –
O=C(c1ccccc1F)n1c2c(c3ccccc31)CCCC2 | inactive | inactive | – | inactive | – | –
Cc1nc(Nc2ccc(Br)cc2Br)c([N+](=O)[O-])c(=O)[nH]1 | inactive | inactive | – | inactive | – | –
CCOc1ccc(S(=O)(=O)N2CCCCC2)c(C)c1C | inactive | inactive | – | inactive | – | –
O=C(COc1ccc(Br)cc1Cl)c1ccc[nH]1 | inactive | inactive | – | inactive | – | –
COc1ccc2ccc3c(c2c1)N=C[C@]1(O3)N(C)c2ccccc2C1(C)C | inactive | inactive | – | inactive | – | –
COCCN(CCOC)Cc1cc(=O)oc2cc(OC)c(Cl)cc12 | inactive | inactive | -10.8% [at 30.8 µM] | – | – | –
COc1cnc(-c2ccccc2)nc1Sc1ccccc1 | inactive | inactive | – | inactive | – | –
CC1CCCN(C2(O)C(=O)Nc3c(C(F)(F)F)cccc32)C1 (centres undefined) | inactive | inactive | -14.6% [at 30.8 µM] | – | – | –
COC(=O)c1cn(C(=O)c2ccc(OC)c(OC)c2)c2ccccc12 | inactive | inactive | -11% [at 30.8 µM] | – | – | –
O=c1cc(N2CCCCC2)c(-c2ccccc2)nn1Cc1ccccc1 | inactive | inactive | – | inactive | – | –
COc1ccccc1N(C)c1cc2c(c3c1ccn3C)C1CCC2O1 (centres undefined) | inactive | inactive | – | inactive | – | –
COC(=O)c1ccc2nc(-c3ccc(F)cc3)c(Cc3ccsc3)n2c1 | inactive | inactive | -9.08% [at 30.8 µM] | – | – | –

SMILES | Potency [1] | Potency [2] | activity change, negative = inhibition [3] | Potency [3] | Potency [4] | activation [4]
CCn1c(=O)c(C(=O)NNS(=O)(=O)c2ccc(C)cc2)c(O)c2ccccc21 | 75.7 µM (active) | inactive | – | inactive | – | –
O=C1CSC(=Nc2ccccc2)N1Cc1ccccc1 | inactive | inactive | – | inactive | – | –
CC(=O)Nc1ccc(NC(=O)C2Cc3c(-c4ccc5c(c4)OCO5)ccnc3O2)cc1 (centres undefined) | inactive | inactive | – | inactive | – | –
Cc1ccc(N2CC(NC(=O)C(=O)c3c[nH]c4ccccc34)CC2=O)cc1C (centres undefined) | inactive | inactive | – | inactive | – | –
O=C1OC(c2ccccc2)(c2ccccc2)c2ccsc21 | inactive | inactive | – | inactive | – | –
COc1ccc(C2CC(=O)Oc3cc(C)c(Cl)cc32)cc1 (centres undefined) | inactive | inactive | – | inactive | – | –
COc1ccc(-n2cc(-c3ccccc3)c3c(N4CCOCC4)ncnc32)cc1 | inactive | inactive | – | inactive | – | –
COC(=O)c1cccc(F)c1C(=O)c1cccc2ccccc12 | inactive | inactive | – | inactive | – | –
Cc1nn(-c2c(Cl)cc(Cl)cc2Cl)c(=O)c2ccccc12 | inactive | inactive | – | inactive | – | –
COc1ccc2c(c1)CCc1c(C(=O)N3CCCc4ccccc43)noc1-2 | inactive | inactive | – | inactive | – | –
COc1ccc(C2CC(=O)Oc3cc(C)cc(C)c32)cc1 (centres undefined) | inactive | inactive | – | inactive | – | –
Cc1ccc(O)c(C(=O)c2cc(C#N)c(=O)n(-c3nccs3)c2)c1 | inactive | 100 µM (active) | – | inactive | 35.5 µM (active) | –
CCCC(CNC(C)=O)(C1=CCCCC1)c1ccccc1 (centres undefined) | inactive | inactive | 1.17% [at 30.8 µM] | – | – | 15.1% [at 30.8 µM]
CCCCc1c(C)nc2ccccc2c1SCCC#N | inactive | inactive | -10% [at 30.8 µM] | – | – | –
C=C(C)Cn1c(C)cc(C)c(S(=O)(=O)c2ccccc2C)c1=O | inactive | inactive | -6.66% [at 30.8 µM] | – | – | –
COc1ccc2cc(S(=O)(=O)N3CCCC3)ccc2c1 | inactive | inactive | -17.9% [at 30.8 µM] | – | – | 13.3% [at 30.8 µM]
CCCCC[C@@H]1C=C(C(=O)O)[C@H](c2ccc(Cl)c(Cl)c2)N1S(=O)(=O)c1ccc(C)cc1 | 30.1 µM (active) | inactive | – | inactive | inactive | –
Cc1ccc(C23CC4CC(CC(C(=O)N(C)C)(C4)C2)C3)cc1 | inactive | inactive | – | inactive | – | –
CCN(Cc1cc(=O)oc2cc(C)ccc12)c1ccccc1 | inactive | inactive | – | inactive | – | –
COC(=O)c1ccc2nc(-c3ccc(OC)c(OC)c3)c(CC3CCCCC3)n2c1 | inactive | inactive | – | inactive | inactive | –
O=C(O)c1ccc(NC(=O)C(c2ccccc2)c2ccccc2)cc1 | inactive | inactive | – | inactive | – | –
C=CCN(CC=C)Cc1cc(=O)oc2cc(C)cc(C)c12 | inactive | inactive | -4% [at 30.8 µM] | – | – | –
CC1CN(c2nc(-c3ccccc3)nc3ccccc23)CC(C)O1 (centres undefined) | inactive | inactive | 3.46% [at 30.8 µM] | – | – | 21.3% [at 30.8 µM]
O=C(O)CCNC(=O)c1ccc(NC(=O)C(c2ccccc2)c2ccccc2)cc1 | inactive | inactive | – | inactive | – | –

SMILES | Potency [1] | Potency [2] | activity change, negative = inhibition [3] | Potency [3] | Potency [4] | activation [4]
CNc1snc(C)c1C(=O)OCC(=O)Nc1ccc(C)cc1F | inactive | inactive | – | inactive | inactive | –
Cc1ccc(C2N(c3cccc(Cl)c3)C(=O)N3CCCN23)cc1 (centres undefined) | inactive | inactive | -4.78% [at 30.8 µM] | – | – | 3.03% [at 30.8 µM]
Cc1ccn2c(-c3csc(NCc4ccccc4)n3)c(C)nc2c1 | inactive | inactive | – | inactive | – | –
Cc1cc(C)c2c(c1)OC(=O)CC2c1ccccc1C (centres undefined) | inactive | inactive | – | inactive | inactive | –
COc1ccc(S(=O)(=O)N2CCCC2)c2ccccc12 | inactive | inactive | -10.4% [at 30.8 µM] | – | – | 9.58% [at 30.8 µM]
O=C1[C@H]2CCC=C[C@H]2[C@H](c2ccccc2Br)N1Cc1ccccc1 | inactive | inactive | – | inactive | inactive | –
COC(=O)c1ccc2nc(-c3cccc(Br)c3)c(Cc3ccsc3)n2c1 | inactive | inactive | -25% [at 30.8 µM] | – | – | 17.8% [at 30.8 µM]
Cc1ccc(C2N(c3ccc(Cl)cc3)C(=O)N3CCCN23)cc1 (centres undefined) | inactive | inactive | – | inactive | inactive | –
CC(=O)O[C@H]1c2ccccc2-c2ccccc2[C@@H]1OC(C)=O | inactive | inactive | -14.6% [at 30.8 µM] | – | – | 8.91% [at 30.8 µM]
O=C(O)CCCN1C(=O)/C(=C/c2cn(-c3ccccc3)nc2-c2cccs2)SC1=S | inactive | 112 µM (active) | – | inactive | 15.8 µM (active) | –
Cc1ccc(-c2nn3cnnc3c3ccccc23)cc1C | inactive | inactive | -44.9% [at 30.8 µM] | – | – | 5.84% [at 30.8 µM]
Cc1cccc2c1NC(=O)C2(O)N1CCCC(C)C1 (centres undefined) | inactive | inactive | – | inactive | inactive | –
COc1ccc(Nc2cccc3ccccc23)cc1 | inactive | inactive | – | inactive | – | –
COc1ccc(-c2ccc(CCC(=O)O)n2-c2ccc(Cl)cc2C)cc1 | inactive | inactive | – | inactive | inactive | –
COc1ccc(Cl)cc1NC(=O)CN(C)Cc1ccc(OC)c(OC)c1 | inactive | inactive | – | inactive | – | –
COc1ccc(/C=C/C(=O)c2ccc(Cl)cc2)c(OC)c1 | inactive | inactive | – | inactive | – | –
COCCN(CCOC)Cc1cc(=O)oc2cc(C)cc(C)c12 | inactive | inactive | – | inactive | inactive | –
COc1ccc(C2=CC3=C(Br)C(=O)C(C)(OC(=O)c4cccs4)C(=O)C3=CO2)cc1 (centres undefined) | 16.9 µM (active) | inactive | – | inactive | – | –
CCCC[C@@H]1C=C(C(=O)O)[C@H](c2ccc(Cl)c(Cl)c2)N1S(=O)(=O)c1ccc(C)cc1 | 84.9 µM (active) | inactive | – | inactive | inactive | –
COC(=O)c1ccc2nc(-c3ccc(Cl)cc3)c(CC3CCCCC3)n2c1 | inactive | inactive | – | inactive | inactive | –
CC(C)CN(C(=O)c1ccco1)c1nc2ccccc2s1 | inactive | inactive | – | inactive | inactive | –
CCCCn1nnnc1C(c1cc2ccccc2o1)N1CCN(c2cc(C)nc3ccccc23)CC1 (centres undefined) | inactive | inactive | – | inactive | – | –
O=c1ccc(NS(=O)(=O)c2ccc(Cl)cc2)cn1Cc1ccc(Cl)c(Cl)c1 | 75.7 µM (active) | inactive | – | inactive | – | –
CCCCC1=C(C(=O)OCC)C(C(=O)OCC)Oc2ccccc21 (centres undefined) | inactive | inactive | – | inactive | inactive | –
